Results published in PubChem BioAssay.
A number with no mark means an inactive call. The source made the active and inactive calls. Unless noted, how the calls were made is not given here.

Molecular target: Dihydroorotate dehydrogenase (quinone), mitochondrial (Plasmodium falciparum (isolate 3D7)) (UniProt Q08210)
Assay: inhibition of P. falciparum DHODH – biochemical, C-terminal His tag, absorbance 600 nm, primary screen (AID 1175);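 further: recombinant parasite enzyme with a five histidine tag at its C terminus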
Details: PfDHODH enzyme, DCIP absorbance 600 nm; higher = more signal, called active from +8 up or from −8 down
Further: test concentration not given here.

Sequence of Dihydroorotate dehydrogenase (quinone), mitochondrial (Plasmodium falciparum (isolate 3D7)) (Q08210 whole entry, looked up): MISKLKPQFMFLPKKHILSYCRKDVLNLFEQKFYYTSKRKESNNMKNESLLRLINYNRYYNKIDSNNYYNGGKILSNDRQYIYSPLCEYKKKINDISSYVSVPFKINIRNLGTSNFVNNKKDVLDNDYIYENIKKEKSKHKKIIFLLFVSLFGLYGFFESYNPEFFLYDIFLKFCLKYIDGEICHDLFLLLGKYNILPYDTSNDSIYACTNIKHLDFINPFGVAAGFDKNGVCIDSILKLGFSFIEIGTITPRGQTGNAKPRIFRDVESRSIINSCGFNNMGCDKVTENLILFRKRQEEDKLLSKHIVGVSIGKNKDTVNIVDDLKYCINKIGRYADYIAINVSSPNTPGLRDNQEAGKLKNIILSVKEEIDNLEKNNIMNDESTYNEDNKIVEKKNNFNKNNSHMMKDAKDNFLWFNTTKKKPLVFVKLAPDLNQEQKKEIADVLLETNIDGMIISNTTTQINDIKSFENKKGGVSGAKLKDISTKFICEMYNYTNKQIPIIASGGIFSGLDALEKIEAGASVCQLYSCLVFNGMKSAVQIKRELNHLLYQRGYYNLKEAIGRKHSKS

**Q.** With CC(C)C[C@@H]1NC(=O)[C@H]2C[C@@H](C(=O)NCCCCCC[N+](C)(C)C)[C@@H](c3ccc(O)cc3)N2C1=O as the compound, how does the composite z-score read?
**A.** -1.51

**Q.** With O=C(NCc1ccccc1)[C@@]1(Cc2ccccc2)COC(c2ccc(OCCCO)cc2)=N1 as the compound, how does the composite z-score read?
**A.** 1.1

**Q.** With C=CCN1C(=O)[C@@]2(Cc3ccccc3)N=C(c3ccc(OCCCO)cc3)O[C@H]2c2ccccc21 as the compound, how does the composite z-score read?
**A.** 0.324

**Q.** With COCCCNC(=O)[C@@H]1c2ccccc2C(=O)N(CC23CC4CC(CC(C4)C2)C3)[C@H]1c1ccc(CO)cc1 as the compound, how does the composite z-score read?
**A.** 0.297

**Q.** Which composite z-score does the source give for [N-]=[N+]=NCc1ccccc1[C@H]1OC(c2ccc(OCCCO)cc2)=N[C@@]1(Cc1ccccc1N=[N+]=[N-])C(=O)NCc1ccccc1 here?
**A.** 0.545

**Q.** With O=C1C2C=CC(C(O)c3ccccc3)N(n3cnnc3)C2C(=O)N1Cc1ccccc1 (stereo not drawn) as the compound, how does the composite z-score read?
**A.** -1.03

**Q.** With CCCC[C@@H]1C[C@H]1[C@@H](NC(=O)c1ccccc1)c1ccccc1C(F)(F)F as the compound, how does the composite z-score read?
**A.** -0.454

**Q.** For COc1ccc(CCN2C(=O)[C@@]3(c4ccc([N+](=O)[O-])cc4)CC(=O)N(CC45CC6CC(CC(C6)C4)C5)[C@@H]3c3ccc(CO)cc32)cc1, which composite z-score is on record?
**A.** -25.3 (active)

**Q.** Which composite z-score does the source give for O=C1O[C@@H](c2ccccc2)[C@@H](c2ccccc2)N2[C@@H](c3ccc(OCCO)cc3)[C@]3(C(=O)Nc4ccc(C#CCCO)cc43)[C@@H](C(=O)N3CCN(c4ncccn4)CC3)[C@H]12 here?
**A.** -1.58

**Q.** For Cc1ccc(S[C@]2(C(=O)NC(C)C)CC(=O)N(C3Cc4ccccc4C3)[C@@H]2c2ccc(CO)cc2)cc1, which composite z-score is on record?
**A.** -0.335

**Q.** For O=C1O[C@H](c2ccccc2)[C@H](c2ccccc2)N2[C@H]1[C@@H](C(=O)Nc1nc3ccccc3s1)[C@]1(C(=O)Nc3ccc(C#CC4=CCCCC4)cc31)[C@H]2c1ccccc1OCCO, which composite z-score is on record?
**A.** 0.835

**Q.** For C=CC[C@]1(C(=O)O)N=C(c2ccc(OCCCO)cc2)O[C@H]1c1ccccc1N=[N+]=[N-], which composite z-score is on record?
**A.** 0.589

**Q.** With CCOC(=O)C1=C[C@@H](c2ccccc2)N(S(=O)(=O)c2ccc(C)cc2)[C@H]1c1ccc(F)cc1 as the compound, how does the composite z-score read?
**A.** -0.102

**Q.** For C=CCC(OC(C)=O)[C@@H]1[C@@H](N(Cc2cccc3ccccc23)C(=O)c2ccc(C)cc2)c2cc(OCCCO)ccc2N1C(=O)c1ccc(-c2ccccc2)cc1 (stereo partly drawn), which composite z-score is on record?
**A.** -2

**Q.** Which composite z-score does the source give for COc1ccc(-c2cc3c(c(-c4ccccc4)n2)[Si](C(C)C)(C(C)C)O[C@H]3c2ccccc2)cn1 here?
**A.** -0.349

**Q.** Which composite z-score does the source give for Cc1ccc(S[C@]2(C(=O)O)CC(=O)N(Cc3cc(C(F)(F)F)cc(C(F)(F)F)c3)[C@@H]2c2ccc(CO)cc2I)cc1 here?
**A.** 0.0643

**Q.** With O=C1O[C@H](c2ccccc2)[C@H](c2ccccc2)N2[C@H]1[C@@H](C(=O)Nc1nc3ccccc3s1)[C@]1(C(=O)Nc3ccc(C#CC4(O)CCCCCC4)cc31)[C@H]2c1ccc(O)cc1 as the compound, how does the composite z-score read?
**A.** 0.0022

**Q.** Which composite z-score does the source give for O=C1C2C=CC(C(O)C#Cc3ccccc3)N(Nc3ccccc3)C2C(=O)N1c1ccccc1 (stereo not drawn) here?
**A.** -0.766

**Q.** For CN1C(=O)C2C=CC(C(O)C3CC=CCC3)N(Nc3ccccc3)C2C1=O (stereo not drawn), which composite z-score is on record?
**A.** 0.0707

**Q.** With COCCCNC(=O)[C@@]1(c2ccc([N+](=O)[O-])cc2)CC(=O)N(C2CCCCC2)[C@@H]1c1ccc(CO)cc1 as the compound, how does the composite z-score read?
**A.** -0.0394

**Q.** Which composite z-score does the source give for Cc1ccccc1C(O)C1C=CC2C(=O)N(c3ccccc3)C(=O)C2N1Nc1ccc(C#N)cc1 (stereo not drawn) here?
**A.** 0.513

**Q.** For CCOC(=O)C[C@H]1[C@H](OC(=O)Cc2ccc3c(c2)OCO3)[C@@H](NC(=O)c2ccc3ccccc3c2)c2cc(OCCCO)ccc2N1C(=O)Cc1ccc(OC)cc1, which composite z-score is on record?
**A.** -1.09

**Q.** Which composite z-score does the source give for COC(=O)[C@@]1(Cc2ccccc2CN=[N+]=[N-])N=C(c2ccc(OCCCO)cc2)O[C@H]1c1ccccc1N=[N+]=[N-] here?
**A.** 3.12

**Q.** Which composite z-score does the source give for O=C/C=C/c1ccc(/C=C/c2ccccc2)cc1 here?
**A.** -1.43

**Q.** With CC(C)NC(=O)[C@@]1(Cc2ccccc2I)c2ccccc2C(=O)N(C2CCCCC2)[C@H]1c1ccc(CO)cc1 as the compound, how does the composite z-score read?
**A.** -1.45

**Q.** With C=CCC(OC(C)=O)[C@@H]1[C@@H](N(Cc2cccc3ccccc23)C(=O)Cc2ccc(F)cc2)c2cc(OCCCO)ccc2N1C(=O)Cc1ccc2ccccc2c1 (stereo partly drawn) as the compound, how does the composite z-score read?
**A.** -0.373

**Q.** Which composite z-score does the source give for CCCC=C(CCC)[C@@H](NC(=O)c1ccc(C(F)(F)F)cc1)c1ccccc1 here?
**A.** -3.63

Test system: not listed separately
Assay: inhibition of PAO1 biofilm formation – strain PAO1, LB-PBS medium, absorbance 600 nm, primary screen (AID 1176)
Details: P. aeruginosa PAO1 growth/biofilm, A600, 12 h; higher = more signal

**Q.** With COCCOC(=O)N1C(=O)[C@@]2(c3cc(C#CC4=CCCCC4)ccc31)[C@H](C(=O)NC[C@H](O)c1ccccc1)[C@H]1C(=O)O[C@H](c3ccccc3)[C@H](c3ccccc3)N1[C@@H]2c1ccc(OCCO)cc1 as the compound, how does the z-score read?
**A.** 2.83

**Q.** With CCC#CCN(Cc1ccccc1Br)[C@H](/C=C/c1ccccc1)[C@@H](O)Cc1ccccc1 as the compound, how does the z-score read?
**A.** -0.553

**Q.** With C=C(CCCC)/C(=C/C[C@@H](OC(=O)c1ccncc1)c1cccc(OCCO)c1)c1cc(C(=O)OC)ccc1OC as the compound, how does the z-score read?
**A.** 1.05

**Q.** With NC(=O)NCC#Cc1ccc2c(c1)[C@]1(C(=O)N2)[C@H](c2ccccc2OCCO)N2[C@H](c3ccccc3)[C@H](c3ccccc3)OC(=O)[C@H]2[C@@H]1C(=O)N1CCN(c2ncccn2)CC1 as the compound, how does the z-score read?
**A.** 2.31

**Q.** For O=C1OCC=C[C@H]2OC34C=CCN(Cc5ccccc5)C(=O)[C@H]3N(CCO)C(=O)[C@@H]4[C@@H]12 (stereo partly drawn), which z-score is on record?
**A.** 0.317

**Q.** With Cc1ccc(S[C@]2(C(=O)NC(C)C)CC(=O)N(Cc3cc(C(F)(F)F)cc(C(F)(F)F)c3)[C@@H]2c2ccc(CO)cc2I)cc1 as the compound, how does the z-score read?
**A.** 0.447

**Q.** With COc1ccc(C(=O)Nc2ccc(CN3C(=O)[C@]4(O[C@H](CCn5cc(CCO)nn5)[C@@H]([Si](C)(C)c5ccc(OC)cc5)[C@@H]4C)c4ccccc43)cc2)cc1 as the compound, how does the z-score read?
**A.** 0.307

**Q.** For COC(=O)[C@@]1(Cc2ccccc2)[C@H]2c3cc(C(=O)N4CCCC4)n(CCN4CNCC4=O)c3C[C@H]2CN1C(=O)c1ccccc1, which z-score is on record?
**A.** -0.167

**Q.** With CCCNC(=O)[C@@H]1c2ccccc2C(=O)N(C2CCCCC2)[C@H]1c1ccc(CO)cc1 as the compound, how does the z-score read?
**A.** -0.329

**Q.** With CC(C)C[C@@H]1NC(=O)[C@H]2C[C@@H](C(=O)NCCCCCC[N+](C)(C)C)[C@@H](c3ccc(O)cc3)N2C1=O as the compound, how does the z-score read?
**A.** -1.04

**Q.** Which z-score does the source give for O=C(NCc1ccccc1)[C@@]1(Cc2ccccc2)COC(c2ccc(OCCCO)cc2)=N1 here?
**A.** 0.162

**Q.** For C=CCN1C(=O)[C@@]2(Cc3ccccc3)N=C(c3ccc(OCCCO)cc3)O[C@H]2c2ccccc21, which z-score is on record?
**A.** 1.39

**Q.** With COCCCNC(=O)[C@@H]1c2ccccc2C(=O)N(CC23CC4CC(CC(C4)C2)C3)[C@H]1c1ccc(CO)cc1 as the compound, how does the z-score read?
**A.** 0.87

**Q.** With [N-]=[N+]=NCc1ccccc1[C@H]1OC(c2ccc(OCCCO)cc2)=N[C@@]1(Cc1ccccc1N=[N+]=[N-])C(=O)NCc1ccccc1 as the compound, how does the z-score read?
**A.** 2.26

**Q.** With O=C1C2C=CC(C(O)c3ccccc3)N(n3cnnc3)C2C(=O)N1Cc1ccccc1 (stereo not drawn) as the compound, how does the z-score read?
**A.** 1.87

**Q.** For CCCC[C@@H]1C[C@H]1[C@@H](NC(=O)c1ccccc1)c1ccccc1C(F)(F)F, which z-score is on record?
**A.** 0.951

**Q.** With COc1ccc(CCN2C(=O)[C@@]3(c4ccc([N+](=O)[O-])cc4)CC(=O)N(CC45CC6CC(CC(C6)C4)C5)[C@@H]3c3ccc(CO)cc32)cc1 as the compound, how does the z-score read?
**A.** 0.298

**Q.** Which z-score does the source give for O=C1O[C@@H](c2ccccc2)[C@@H](c2ccccc2)N2[C@@H](c3ccc(OCCO)cc3)[C@]3(C(=O)Nc4ccc(C#CCCO)cc43)[C@@H](C(=O)N3CCN(c4ncccn4)CC3)[C@H]12 here?
**A.** 1.55

**Q.** Which z-score does the source give for Cc1ccc(S[C@]2(C(=O)NC(C)C)CC(=O)N(C3Cc4ccccc4C3)[C@@H]2c2ccc(CO)cc2)cc1 here?
**A.** 0.229

**Q.** For O=C1O[C@H](c2ccccc2)[C@H](c2ccccc2)N2[C@H]1[C@@H](C(=O)Nc1nc3ccccc3s1)[C@]1(C(=O)Nc3ccc(C#CC4=CCCCC4)cc31)[C@H]2c1ccccc1OCCO, which z-score is on record?
**A.** 2.73

**Q.** Which z-score does the source give for C=CC[C@]1(C(=O)O)N=C(c2ccc(OCCCO)cc2)O[C@H]1c1ccccc1N=[N+]=[N-] here?
**A.** -1.1

**Q.** Which z-score does the source give for CCOC(=O)C1=C[C@@H](c2ccccc2)N(S(=O)(=O)c2ccc(C)cc2)[C@H]1c1ccc(F)cc1 here?
**A.** 0.216

**Q.** With C=CCC(OC(C)=O)[C@@H]1[C@@H](N(Cc2cccc3ccccc23)C(=O)c2ccc(C)cc2)c2cc(OCCCO)ccc2N1C(=O)c1ccc(-c2ccccc2)cc1 (stereo partly drawn) as the compound, how does the z-score read?
**A.** -0.0178

**Q.** Which z-score does the source give for COc1ccc(-c2cc3c(c(-c4ccccc4)n2)[Si](C(C)C)(C(C)C)O[C@H]3c2ccccc2)cn1 here?
**A.** 0.35

**Q.** For Cc1ccc(S[C@]2(C(=O)O)CC(=O)N(Cc3cc(C(F)(F)F)cc(C(F)(F)F)c3)[C@@H]2c2ccc(CO)cc2I)cc1, which z-score is on record?
**A.** -0.481

**Q.** For O=C1O[C@H](c2ccccc2)[C@H](c2ccccc2)N2[C@H]1[C@@H](C(=O)Nc1nc3ccccc3s1)[C@]1(C(=O)Nc3ccc(C#CC4(O)CCCCCC4)cc31)[C@H]2c1ccc(O)cc1, which z-score is on record?
**A.** 1.44

**Q.** Which z-score does the source give for O=C1C2C=CC(C(O)C#Cc3ccccc3)N(Nc3ccccc3)C2C(=O)N1c1ccccc1 (stereo not drawn) here?
**A.** 0.875

**Q.** For CN1C(=O)C2C=CC(C(O)C3CC=CCC3)N(Nc3ccccc3)C2C1=O (stereo not drawn), which z-score is on record?
**A.** 0.847

**Q.** Which z-score does the source give for COCCCNC(=O)[C@@]1(c2ccc([N+](=O)[O-])cc2)CC(=O)N(C2CCCCC2)[C@@H]1c1ccc(CO)cc1 here?
**A.** 0.814

**Q.** For Cc1ccccc1C(O)C1C=CC2C(=O)N(c3ccccc3)C(=O)C2N1Nc1ccc(C#N)cc1 (stereo not drawn), which z-score is on record?
**A.** 1.26

**Q.** With CCOC(=O)C[C@H]1[C@H](OC(=O)Cc2ccc3c(c2)OCO3)[C@@H](NC(=O)c2ccc3ccccc3c2)c2cc(OCCCO)ccc2N1C(=O)Cc1ccc(OC)cc1 as the compound, how does the z-score read?
**A.** 0.0642
